Data reported in PubChem BioAssay AID504852 (Southern Research Specialized Biocontainment Screening …, 2011).
Results with a measured potency or affinity are listed apart. Values without a mark were called inactive. The rule behind the calls is not given here.

assay: THP-1 cell cytotoxicity, dose response, cytotoxicity control, set 3 (AID 504852); conditions: THP-1 cell viability, cytotoxicity CC50; series mostly up to 100 µM; viability: at the top concentration

Going from `O=C(CSc1ncccn1)NC1CCCCC1` to `O=C(CSc1nccc(=O)[nH]1)NC1CCCCC1`, the “viability” value rises from 88.8% to 98.9%.

Compared with `Cc1c[nH]c(=S)[nH]c1=O`, `Cc1[nH]c(=S)[nH]c(=O)c1C` is lower in “viability” value: 120% for the first, 104% for the second.

First: Nc1cc(=O)[nH]c(SCC(=O)NC2CCCCC2)n1
Second: Cc1cc(=O)[nH]c(SCC(=O)NC2CCCCC2)n1
The “viability” value of the first is higher: 95.4% for the first, 91.3% for the second.

First: CC(C)NC(=O)CSc1nc2ccccc2c(=O)[nH]1
Second: NC(=O)CSc1nc2ccccc2c(=O)[nH]1
The “viability” value of the first is higher: 92.5% for the first, 92.3% for the second.

First: CC(C)CCNC(=O)CSc1nc2c(c(=O)[nH]1)CCC2
Second: Cc1nc(SCC(=O)NCCC(C)C)[nH]c(=O)c1C
The “viability” value of the first is higher: 90% for the first, 84.9% for the second.

First: O=C(CSc1nc2ccccc2c(=O)[nH]1)N1CCOCC1
Second: CN1CCC(NC(=O)CSc2nc3ccccc3c(=O)[nH]2)CC1
The “viability” value of the first is higher: 102% for the first, 99% for the second.

First: CN(C)C(=O)CSc1nc2ccccc2c(=O)[nH]1
Second: O=C(CSc1nc2ccccc2c(=O)[nH]1)NC1CCCC1
The “viability” value of the first is lower: 81.7% for the first, 113% for the second.

Going from `Cc1nc(SCC(=O)NC2CCCC2)[nH]c(=O)c1C` to `Cc1cnc(SCC(=O)NC2CCCCC2)[nH]c1=O`, the “viability” value rises from 98.5% to 110%.

Compared with `Cc1cc(=O)[nH]c(=S)[nH]1`, `O=c1[nH]c(=S)[nH]c2ccccc12` is lower in “viability” value: 86.5% for the first, 81% for the second.

Going from `COc1ccc(NC(=O)CSc2nc3ccccc3c(=O)[nH]2)cc1` to `Cc1ccc(NC(=O)CSc2nc3ccccc3c(=O)[nH]2)cc1Cl`, the “viability” value rises from 80.2% to 99%.

Compared with `CCOC(=O)CSc1nc(C)c(C)c(=O)[nH]1`, `Cc1nc(SCC(N)=O)[nH]c(=O)c1C` is higher in “viability” value: 82.9% for the first, 96.4% for the second.

Compared with `COc1cccc(NC(=O)CSc2nc3c(c(=O)[nH]2)CCC3)c1`, `CCC(Sc1nc2c(c(=O)[nH]1)CCC2)C(=O)Nc1cccc(OC)c1` (stereo unspecified) is lower in “viability” value: 90% for the first, 82.7% for the second.

First: Cn1c(SCC(=O)NC2CCCCC2)nc2ccccc2c1=O
Second: O=C(CSc1nc2ccccc2c(=O)[nH]1)NC1CCCCC1
The “viability” value of the first is lower: 88.7% for the first, 96.9% for the second.

First: CCC(Sc1nc2ccccc2c(=O)[nH]1)C(=O)Nc1cccc(OC)c1 (stereo unspecified)
Second: Cc1nc(SCc2ccccc2Cl)[nH]c(=O)c1C
The “viability” value of the first is lower: 87.8% for the first, 118% for the second.

Compared with `CCSc1nc(C)c(C)c(=O)[nH]1`, `O=c1[nH]c(SCc2ccccc2Cl)nc2c1CCCC2` is higher in “viability” value: 90.4% for the first, 93.9% for the second.

With `O=C(CSc1nc2c(c(=O)[nH]1)CCC2)NC1CCCCC1` the “viability” value was 91.5%.
